As a reminder, the inhibition is the relative decrease from the control value, in per cent.

Hit rate of the full screen: of about 2,200 compounds, about 1,700 (77%) were called active. So high a share suggests a set chosen from earlier hits. These entries were drawn from the full list. Unmarked numbers belong to inactive results.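 Rule for the calls: active = mean inhibition across replicate wells exceeding the computed hit threshold (cut at about 13% in these data); inactive = the rest.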

Drawing on PubChem BioAssay AID651674 (The Scripps Research Institute Molecular Screening Center, 2012), this text covers inhibition for 105 molecules.

Hepatocyte nuclear factor 4-alpha (Homo sapiens), sequence (P41235 whole entry, looked up, the tested form may be a part): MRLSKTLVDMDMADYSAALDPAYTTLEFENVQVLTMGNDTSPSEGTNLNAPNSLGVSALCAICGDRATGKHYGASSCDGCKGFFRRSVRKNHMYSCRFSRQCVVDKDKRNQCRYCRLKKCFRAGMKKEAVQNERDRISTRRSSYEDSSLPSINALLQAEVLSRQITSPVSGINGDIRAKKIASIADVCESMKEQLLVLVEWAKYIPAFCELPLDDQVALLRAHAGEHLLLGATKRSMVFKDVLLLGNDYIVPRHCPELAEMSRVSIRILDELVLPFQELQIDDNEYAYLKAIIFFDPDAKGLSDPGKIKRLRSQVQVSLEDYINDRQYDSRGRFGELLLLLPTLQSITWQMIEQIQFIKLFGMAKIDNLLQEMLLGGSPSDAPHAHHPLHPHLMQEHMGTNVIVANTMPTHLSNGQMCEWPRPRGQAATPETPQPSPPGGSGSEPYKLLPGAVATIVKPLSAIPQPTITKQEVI

The experiment addresses Hepatocyte nuclear factor 4-alpha (Homo sapiens) (UniProt P41235). The experiment is described as follows: blockers of HNF4 self-association – biochemical, split-luciferase complementation, luminescence, counter-screen for ABHD5-PLIN5 interaction inhibitor project (AID 651674).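 Note: light from luciferase halves that rejoin when HNF4 fusion proteins dimerize; 0% = DMSO only wells and the 100% control is not given.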 The settings on record: HNF4 dimerization, at 4 µM, hits give high values.
On to `CCCCOC(=O)CNc1nnc(SCC(=O)OCC)[nH]c1=O`, for which the inhibition is 103% (active). As for `COc1ccc2sc(-c3ccccc3OC)c(-c3ccc(OCCN4CCCC4)cc3)c2c1`, the inhibition is 7.03%. To `Cc1cc(C)nc(S/C=C/C(=O)c2ccccc2)n1` belongs 106% (active). With `Cc1ccc2nc(-c3ccco3)c(Cc3cccc(Cl)c3)n2c1` the figure was 49.6% (active); with `CC(=O)c1ccc(NC(=O)CCc2nnc3ccc(NCc4ccco4)nn23)cc1`, 2.03%.

Turning to `O=C(Cn1nc(CNc2ccc(Cl)cc2)[n+]2c1CCCCC2)c1ccc(Cl)cc1`, the inhibition was 6.95%. Turning to `Cc1cccc(NC(=O)c2ccc3nsnc3c2)c1C`, the inhibition was -0.5%.

In the case of `Cc1ccc(SC(CC(=O)c2ccc(C(C)(C)C)cc2)C(=O)O)cc1` (stereo not given), the inhibition is 89.8% (active). For `NC(=O)c1nsc(C(=O)N(CC(=O)NCc2ccc(F)cc2)Cc2ccco2)c1N`, the inhibition was 2.04%. As to `O=C(N/N=C/C=C/c1ccco1)c1cccs1`, the inhibition is 39% (active). For the molecule `O=C(NCCOCc1ccc(Cl)cc1)c1ncn[nH]1`, the inhibition is 2.01%. Regarding `N#Cc1ccccc1S(=O)(=O)N1CCN(Cc2c(O)ccc3ccccc23)CC1`, the inhibition is 86.6% (active). Take `CC1(Oc2ccccc2-c2ccno2)CCN(Cc2ccc(-c3ccccc3)o2)C1` (stereo not given): the inhibition was 48.5% (active). To `CN(C)CCCNC(=O)/C=C/c1ccc(OCc2c(F)cccc2Cl)cc1` belongs 6.86%.

Consider `Cc1cccc(C)c1NC(=O)C(Cl)C(=O)c1ccccc1` (stereo not given), for which the inhibition is 58.4% (active). For `COc1ccc(-n2cc(CNC3CCOCC3)c(-c3cccc(F)c3)n2)cc1`, the inhibition was -1.5%. In the case of `Nc1cccc(OCCCCCOc2cccc(N)c2)c1`, the inhibition is -6.94%. As for `O=C1/C(=C\c2ccc([N+](=O)[O-])cc2)CS(=O)(=O)C/C1=C/c1ccc([N+](=O)[O-])cc1`, the inhibition is 108% (active). Take `CC1=CC(C)(C)Nc2ccc(OC(=O)C(Cc3ccccc3)N3C(=O)C4CCCCC4C3=O)cc21` (stereo not given): the inhibition was 15.7% (active). For the molecule `Cc1ccc(Cc2c(-c3ccco3)nc3ccc(Cl)cn23)cc1`, the inhibition is 47.3% (active). With `Cc1cccc(NC(=O)c2nc(S(=O)(=O)Cc3ccccc3)ncc2Cl)c1`, the inhibition is 85.1% (active).

On to `O=c1[nH][nH]c2c1[C@H](c1ccc(Cl)cc1)O[C@H](CCc1ccccc1)C2`, for which the inhibition was 12%.

Consider `O=C1C=C(c2ccc(Cl)cc2)C(=O)N1Nc1ccccc1`, for which the inhibition was 107% (active). Regarding `O=[N+]([O-])c1c(NCCO)cc(Sc2nc3ccccc3s2)c2nonc12`, the inhibition is 115% (active). Regarding `CC(C)(C)C1C/C(=C/c2ccco2)C(=O)/C(=C/c2ccco2)C1` (stereo not given), the inhibition is 78.9% (active).

Take `COc1ccc2c(c1)c(=Cc1ccc(N(C)C)cc1)c1cc(-c3ccccc3)[n+](C)n12`: the inhibition was 18.1% (active). As to `CC1(C)CCSC(/C=C/c2ccccc2)=N1`, the inhibition is 91.4% (active). Take `O=C(NC1CCCCC1)C(c1cc2ccccc2o1)n1c(=O)c(-c2ccco2)nc2ccccc21` (stereo not given): the inhibition was 12.5% (active). In the case of `CC(=O)N(c1ccc2oc(=O)sc2c1)S(=O)(=O)c1ccc(C)cc1`, the inhibition was 17.5% (active). `Cc1nc2sc(C(c3ccco3)N3CCOCC3)c(O)n2n1` (stereo not given): the inhibition is -1.74%. With `O=C1C=CC(=O)N1c1ccc(N2CCCCC2)cc1` the figure was 101% (active); with `O=C(/C(=C/c1cccc(Cl)c1)c1nc2ccccc2[nH]1)c1ccccc1`, 92% (active). With `COC(=O)c1nc(NC(=O)c2ccc(C(C)(C)C)cc2)n[nH]1` the figure was 4.25%; with `CCOC(=O)C(=Cc1ccccc1)C(=O)c1ccccc1`, 97% (active). Take `O=C(/C=C(O)/C=C/c1ccc(O)cc1)/C=C/c1ccc(O)cc1`: the inhibition was 74.4% (active).

With `CC1Cc2ccccc2N1CC(=O)Nc1ccc(S(N)(=O)=O)cc1` (stereo not given), the inhibition is -0.75%. For `O=c1[nH]c(/C=C\c2cccc(C(F)(F)F)c2)nc(O)c1[N+](=O)[O-]`, the inhibition is 73.2% (active). Regarding `COC(=O)/C=C\C(=O)Nc1cccc([N+](=O)[O-])c1`, the inhibition is 109% (active). With `CCN(CC)CCN(C(=O)c1ccc2c(c1)CCCC2)c1nc2c(OC)cccc2s1`, the inhibition was 11.7%. For the molecule `O=C(c1cccnc1)N(c1cc2sc(=O)oc2c2ccccc12)S(=O)(=O)c1ccccc1`, the inhibition is 104% (active). With `CSc1nnc(NC(=O)c2nc(S(=O)(=O)Cc3ccc(C)cc3)ncc2Cl)s1` the figure was 50.1% (active); with `O=[N+]([O-])/C=C/c1ccc2c(ccn2Cc2ccccc2)c1`, 108% (active).

As to `Cc1cc2c(c(=O)n1Cc1ccco1)C(c1ccccc1)C(C#N)=C(N)O2` (stereo not given), the inhibition was 24.5% (active). As for `Cc1cccc(C)c1NC(=O)C(c1cccc2ccccc12)n1c(=O)c(-c2ccco2)nc2ccccc21` (stereo not given), the inhibition is 5.63%.

In the case of `Cc1ccc(NC(=O)c2cc(-c3ccc(C)o3)nc3ccccc23)nc1`, the inhibition is 44.1% (active). In the case of `O=C(O)c1ccc2c(c1)C(=O)N(c1ccc(/C=C/C(=O)c3ccccc3)cc1)C2=O`, the inhibition was 89.2% (active).

In the case of `Cc1cc(-c2n[nH]c(=S)n2/N=C/C(Br)=C/c2ccccc2)n[nH]1`, the inhibition is 86.5% (active). With `C=C(C)C(=O)O[C@H]1C/C(C)=C\C(=O)/C=C(\C)[C@H](O)[C@@H]2OC(=O)C(=C)[C@@H]21` the figure was 54.8% (active); with `Cc1ccc(-n2nc(-c3ccco3)cc2C(=O)NCc2cccnc2)cc1`, 79.1% (active); with `CC(=O)Nc1ccc(C=CC(=O)c2ccc([N+](=O)[O-])cc2)cc1`, 82.5% (active). For `Cc1ccc(NC(=O)Cn2sc3ccccc3c2=O)cc1`, the inhibition is 118% (active). `O=C(/C=C/c1ccc(Cl)c([N+](=O)[O-])c1)c1ccc(O)cc1`: the inhibition was 72.8% (active). As to `Cc1ccn(C(CC(=O)c2ccc(Br)cc2)C(=O)O)n1` (stereo not given), the inhibition was 38.9% (active).

Take `CCN(CCCNC(=O)c1ccc2c(c1)NC(=O)CN2C)c1cccc(C)c1`: the inhibition is 76.9% (active). To `C[C@@H](CN1CCC[C@H]1CN1C(N)=NC[C@@H]1Cc1ccccc1)N1C[C@@H](Cc2ccccc2)N(CCCC2CCCC2)C1=N` belongs 6.92%; to `Cc1cccc(C=CC(=O)c2ccc(Cl)cc2)c1`, 67.2% (active). As for `COc1ccccc1C1/C(=C(/O)c2ccc(C)cc2)C(=O)C(=O)N1Cc1ccco1` (stereo not given), the inhibition was 10.7%. With `Cc1cccc(CS(=O)(=O)c2ncc(Cl)c(C(=O)Nc3ccc(F)cc3)n2)c1`, the inhibition was 86.8% (active).

In the case of `c1ccc(CCC2=NCCn3cccc32)cc1`, the inhibition was 4.26%. As to `Cc1cccc(C)c1NC(=O)C(c1ccc(C(F)(F)F)cc1)n1c(=O)c(-c2ccco2)nc2ccccc21` (stereo not given), the inhibition is 15.7% (active). With `COc1cccc2sc(N(CCCN(C)C)C(=O)C(c3ccccc3)c3ccccc3)nc12` the figure was 6.22%; with `Cc1nc(-c2ccccc2)sc1C(=O)/C=C/c1ccccc1`, 59.8% (active). Consider `Cc1nnnn1/C(=C\c1ccccc1)C(=O)OCC(=O)N1CC2(C)CC1CC(C)(C)C2` (stereo not given), for which the inhibition was 46.1% (active). In the case of `CCC(C(=O)OCCN(CC)CC)c1ccccc1` (stereo not given), the inhibition was 32.3% (active). In the case of `CCN1/C(=C\c2ccc3ccccc3[n+]2CC)Sc2cc(C)ccc21`, the inhibition was 22.4% (active).

As for `Cc1csc(NC(=O)NC2(C(F)(F)F)Oc3ccccc3O2)n1`, the inhibition is 99.4% (active). Take `COc1ccc(N/C=C(\C2OC(=O)c3ccccc32)[N+](=O)[O-])cc1` (stereo not given): the inhibition was 22.1% (active). In the case of `CC1=CC(C)(C)Nc2ccc(OC(=O)CN3C(=O)C4CCCCC4C3=O)cc21` (stereo not given), the inhibition was 52.3% (active).

Consider `CCN1CCC(O)(/C=C/c2ccc(C)cc2)C(C(=O)/C=C/c2ccc(C)cc2)C1` (stereo not given), for which the inhibition is 85.5% (active). With `Cc1ccc(CS(=O)(=O)c2ncc(Cl)c(C(=O)Nc3nnc(C)s3)n2)cc1` the figure was 91.8% (active); with `O=C(CCN1CCc2ccccc2C(O)(c2ccccc2)C1)c1ccc2c(c1)OCCO2` (stereo not given), 100% (active). Take `CCc1ccc(NC(=O)CSc2nnc(-c3cnccn3)n2Cc2ccco2)cc1`: the inhibition is 25.6% (active). For the molecule `O=C(Nc1nc(-c2ccco2)c(-c2ccco2)s1)c1ccco1`, the inhibition was 77.9% (active). In the case of `COC(C/C=C/C(=O)[C@@H](C)OCc1ccccc1)OC`, the inhibition is 44.4% (active). Take `N#Cc1ccc(C(C(=O)NCc2ccccc2)n2c(=O)c(-c3ccco3)nc3ccccc32)cc1` (stereo not given): the inhibition was 46.7% (active). To `C[C@@H]1C[C@@H]2O[C@H]2/C=C\C=C\C(=O)Cc2c(Cl)c(O)cc(O)c2C(=O)O1` belongs 47.9% (active); to `CC1(C(=O)NCc2cccc3ccccc23)CCN1Cc1ccc(-c2ccccc2)o1` (stereo not given), 40.2% (active); to `COc1ccc(CNC(=O)/C(C#N)=C/c2cccc(OC)c2OC)cc1`, 45.7% (active).

`O=C1/C(=C\c2ccc(O)cc2)CCC1CNc1ccc(Cl)cc1` (stereo not given): the inhibition is 50% (active). Turning to `OC(CNCC1CCCO1)Cn1c2ccc(Br)cc2c2cc(Br)ccc21` (stereo not given), the inhibition is -1.25%. Consider `CCS(=O)(=O)Nc1ccc(C2=NN(S(=O)(=O)c3ccc(F)cc3)C(c3ccco3)C2)cc1` (stereo not given), for which the inhibition was 9.93%. With `COc1ccccc1-n1nnnc1S(=O)(=O)Cc1ccc(Cl)cc1` the figure was 32.1% (active); with `CCOC(=O)C(=Cc1ccccc1OC)C(=O)OCC`, 51.8% (active); with `O=C(Nc1ccccc1Cl)/C(Cl)=C(\Cl)S(=O)c1ccccc1` (stereo not given), 108% (active). For `CN1CCC[C@@H]1CCO[C@](C)(c1ccccc1)c1ccc(Cl)cc1`, the inhibition was 9.44%. As to `Cc1c(CCOC(=O)CC23CC4CC(CC(C)(C4)C2)C3)sc[n+]1Cc1ccc([N+](=O)[O-])cc1`, the inhibition is 5.79%.

Regarding `O=C(CCl)Nc1ccc(Sc2ccc(NC(=O)CCl)cc2)cc1`, the inhibition was 28% (active). In the case of `COC(=O)c1cnn2c(C(F)(F)F)cc(-c3ccco3)nc12`, the inhibition was 9.71%. For `C=C1C(=O)[C@]23C[C@H]1CCC2[C@@]1(C)C(C[C@@H]3O)[C@](C)(C(=O)O)CC[C@@H]1O` (stereo not given in full), the inhibition was 85.8% (active). `O=C(NNc1c2ccccc2nc2ccccc12)c1cc2ccccc2cc1O`: the inhibition was 23.8% (active). For the molecule `Cc1[nH]c(=O)c(C(=O)/C=C/c2ccccc2)c2c1CCCC2`, the inhibition is 37.9% (active).

In the case of `COCCN(CCOC)c1nc(N)c2c(N)nc3c(c2c1C#N)CC(=O)N3Cc1ccc(Cl)cc1`, the inhibition was 9.32%.

In the case of `O=C(/C=C/c1ccc(Cl)cc1Cl)c1cccnc1`, the inhibition was 105% (active). `COC(=O)C1(C)NC(c2ccccc2OC)C2C(=O)N(c3ccccc3)C(=O)C21` (stereo not given): the inhibition is 2.83%. Regarding `CCn1c(SC)nc(O)c(C(c2ccc(OC)c(O)c2)c2c(O)nc(SC)n(CC)c2=O)c1=O`, the inhibition was 52.2% (active). Regarding `COc1ccc(CCNC(=O)c2nnc(CS(=O)(=O)c3ccccc3)o2)cc1OC`, the inhibition is 2.92%.

Consider `O=C(Nc1ccccc1)c1nnsc1S(=O)(=O)c1ccc(Cl)cc1`, for which the inhibition was 100% (active).

For the molecule `Cn1sc(=O)c2cc(S(=O)(=O)NC3CC3)ccc21`, the inhibition was 106% (active). For the molecule `O=C1C(Cl)=C(Oc2ccccc2)C(=O)c2ccccc21`, the inhibition was 105% (active). On to `COc1ccc(C(C[N+](=O)[O-])n2nc(C)cc2C)cc1` (stereo not given), for which the inhibition was 87.3% (active).

Turning to `COc1ccc(/C=C/C(=O)c2ccc(NS(=O)(=O)c3ccc(C)cc3)cc2)cc1O`, the inhibition is 54.5% (active). As for `COc1ccc2c(c1OC)C(=O)OC2Nc1nc(-c2ccccc2)cs1` (stereo not given), the inhibition is 56.7% (active). With `COc1ccc(-c2cc(C(F)(F)F)nc(S(C)(=O)=O)n2)cc1OC`, the inhibition was 80.6% (active). Consider `CCCOc1ccc(C(=O)C(CCC(CNCC)C(=O)c2ccc(OCCC)cc2)CNCC)cc1` (stereo not given), for which the inhibition was 24.2% (active). Take `O=C(NNc1ccccn1)c1ccc(Cl)nc1`: the inhibition was -6.91%.
